ELG1 repair inh: blocks ELG1-dependent DNA repair in HEK293T cells; HEK293T ELG1-luciferase reporter, luminescence, 16 h; DNA damage induced by 5-fluorouridine; actives 2.3% (n = 330,000); AID 504467; Potency, µM (top dose mostly 46.1 µM), actives largely listed as inhibitors; further: nearly all actives have a fitted effect of over 55% in size
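HEK293T cells expressing luciferase-tagged ELG1 (2,000/well) received 5-Fluorouridine plus compound or DMSO for 16 hr at 37 °C. Luciferase was read by ONE-Glo luminescence after 30 min at room temperature.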
DT40 TDP1 CPT: DT40-hTDP1 cell growth loss with CPT; Potency, µM (titrated, usually from 46.2 µM), usual class: inhibitors; actives 12% (n = 420,000); chicken DT40 Tdp1-/-;hTDP1 cells + 20 nM CPT, ATP luminescence, 48 h; further: nearly all actives have a fitted effect of over 55% in size
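Cell growth measured by CellTiter-Glo luminescence after a minimum 48 h, 37 C compound exposure with 20 nM CPT in Tdp1-knockout DT40 cells stably expressing hTDP1, seeded 400/well; qHTS titration format.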
TDP1 cell noCPT: qHTS for Inhibitors of human tyrosyl-DNA phosphodiesterase 1 (TDP1): qHTS in cells in absence of CPT | DT40 Tdp1-/- hTDP1 cells, no CPT, ATP luminescence, 48 h | Potency, µM (doses to about 46.2 µM), hits mostly inhibitors | actives 15% (n = 420,000) | AID 686978, 2013; further: nearly all actives have a fitted effect of over 55% in size
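Stably hTDP1-transfected Tdp1-null chicken DT40 cells were treated with library compounds minus camptothecin and grown for at least 48 hr at 37 °C, after which cellular ATP was quantified by luminescence.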
IL-1B inflam inh: inhibitors of inflammasome signaling (IL-1 beta secretion) | activity change, % at 57.5 µM | actives 4.7% (n = 360,000) | THP-1 LPS/ATP IL-1B secretion, AlphaLISA, 16 h; active compounds read low; in the data active means activity change below about -50%; inconclusive means mostly about -30% to -49%
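Secreted IL-1B measured by AlphaLISA bead assay after 16 h compound exposure of THP-1 cells; compounds (final up to 57.5 uM) added 1 h before LPS (250 ng/mL) and ATP (1.25 mM) stimulation; lower signal means less secretion.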
HT1080 IDH1KD tx: kills HT-1080 cells with IDH1 knockdown; HT-1080 IDH1 knockdown viability, ATP luminescence, 48 h; Potency, µM (series often up to 46.1 µM), actives largely listed as cytotoxic; actives 2% (n = 360,000); AID 686971
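Using the IDH1-knockdown HT-1080 line run in the same batch and compound series as the NT line, viability after 48 h at 37 °C was determined by CellTiter-Glo luminescence and expressed as % activity.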
HT1080-NT tox: kills 2HG-producing HT-1080-NT fibrosarcoma cells; AID 686970; HT-1080-NT fibrosarcoma viability, CellTiter-Glo ATP luminescence, 48 h; Potency, µM (highest dose often 46.1 µM), hits mostly cytotoxic; actives 1.6% (n = 360,000);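 further: NT is the 2HG producing partner of a matched IDH1 knockdown line; nearly all actives have a fitted effect of over 55% in size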
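HT-1080-NT fibrosarcoma cells (2HG-overproducing), 750 cells/well in RPMI with 5% FBS, dosed after 2 h and incubated 48 h at 37C. CellTiter-Glo luminescence normalized to DMSO and no-cell wells; concentration-response curves fitted and classed.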
Hits are given with their value; n = inactive; u = inconclusive; x = no result shown. The list is not random: actives were taken first. Their share in the collection is about 19%. Unless noted, the call rests on the fitted dose curve; in most records, active means well fitted curve in the direction sought with a large enough effect; inconclusive means small, poorly fitted or top-dose-only effect, or another doubt; inactive means no such curve, though single readings can be large; an effect the other way counts as inactive or inconclusive.

SMILES | ELG1 repair inh | DT40 TDP1 CPT | TDP1 cell noCPT | IL-1B inflam inh | HT1080 IDH1KD tx | HT1080-NT tox
CC(C)c1ccc(NC(=O)N2CCc3ccccc3C2)cc1 | u | u | u | -59 | n | n
COc1cccc(C(=O)Nc2cc(S(=O)(=O)N3CCOCC3)ccc2N2CCOCC2)c1 | x | n | n | n | n | n
COc1ccc(NC(=O)c2cnc[nH]2)cc1 | x | n | u | x | x | x
CC(=O)C1=C(C)OC(N)=C(C#N)C1c1cccnc1 (stereo not drawn) | n | u | n | n | n | n
O=C(NC1CC1)c1cc2cc3ccccc3nc2s1 | u | 23µM | u | n | n | n
COc1cccc(COC(=O)CCNC(=O)c2ccc(Cl)cc2)c1OC | n | n | n | n | n | n
O=C(Nc1ccc(F)cc1)c1oc2ccccc2c1NC(=O)C1CCCC1 | n | u | 18µM | n | u | n
COC(=O)c1c(NC(=O)c2nc3nc(C)cc(C(F)F)n3n2)sc2c1CCC2 | 23µM | u | 16µM | n | n | n
COc1ccc2[nH]c(C(=O)N3CCC(n4nccc4NC(=O)C4CC4)CC3)c(C)c2c1 | n | n | n | n | n | n
Cc1ccc(CC(=O)NCc2ccc(Cl)cc2)cc1 | n | 4.61µM | 3.66µM | n | 9.2µM | 20.6µM
Cc1ccc(Cn2ncc3c(N4CCOCC4)ncnc32)cc1 | u | u | n | n | n | n
CCOC(=O)CSc1nc2ccccc2c(=O)n1-c1cccc(C)c1 | x | n | u | x | x | x
O=C(Oc1ccc(Cl)c2cccnc12)N1CCOCC1 | n | n | n | n | n | n
CCOC(=O)c1ccc(N2C(=O)c3n[nH]c(-c4cccs4)c3C2c2cccc(O)c2)cc1 (stereo not drawn) | x | 16µM | 21µM | x | x | x
O=C1OCCOC2CCCc3oc(C4=CCCCC4)c1c32 (stereo not drawn) | x | n | n | n | n | n
Cc1ccc(-c2nc3ccccc3[nH]2)s1 | u | 9.2µM | 16.4µM | n | u | u
O=C(Nc1ccc(F)cc1)C1CCN(S(=O)(=O)c2ccc3c(c2)CCCN3C(=O)C2CCC2)CC1 | x | 18.4µM | 8.2µM | x | x | x
COc1ccc(Cc2c(C3CCCCC3)nc3ccc(Br)cn23)c(C)c1 | x | 16µM | 23µM | n | n | n
CCCCNC(=O)CNC(=S)N(Cc1ccccc1F)C1CCCCC1 | n | n | u | n | n | n
O=C(Nc1cccc(S(=O)(=O)N2CCCC2)c1)c1ccc2c(=O)n3c(nc2c1)CCCCC3 | 5.8µM | 15µM | 16µM | -62 | n | n
Cc1ccccc1C(=O)N1CCC(c2nc(-c3ccc(S(=O)(=O)N4CCCC4)cc3)no2)CC1 | x | n | n | x | x | x
Nc1nc(NCc2ccco2)nc(N2CCCCCC2)c1[N+](=O)[O-] | n | 21µM | 16µM | n | n | u
Cc1ccc(-n2nc(C)c3c(-c4cccs4)c(C#N)c(N)nc32)cc1 | 12.6µM | u | 23.1µM | n | n | n
CNc1c(NC(=O)c2ccc(OC)c(OC)c2)c(=O)oc2ccccc12 | x | n | n | x | x | x
Cc1cc(C(=O)Nc2ccc(F)c(Cl)c2)on1 | n | n | n | n | n | n
SMILES | ELG1 repair inh | DT40 TDP1 CPT | TDP1 cell noCPT | IL-1B inflam inh | HT1080 IDH1KD tx | HT1080-NT tox
CN(C)S(=O)(=O)c1ccc(C(=O)N2CC(=O)Nc3ccc(F)cc3C2c2ccc(F)cc2)cc1 (stereo not drawn) | n | n | n | n | n | n
Cc1ccc(C2N=C(Nc3nc4ccccc4o3)NC3=C2C(=O)CC(C)(C)C3)cc1 (stereo not drawn) | x | 7.1µM | 4.5µM | x | x | x
CCc1ccc(S(=O)(=O)c2cn(C)c3ccc(C)cc3c2=O)cc1 | x | n | n | x | x | x
Cc1cccc(-n2c(SCC(=O)NCC3CCCO3)nc3ccccc3c2=O)c1C (stereo not drawn) | n | 14.6µM | 23.1µM | n | n | n
CCc1nn2c(=O)cc(COC(=O)c3cc(Cl)c(OC)c(OC)c3)nc2s1 | n | u | u | n | n | n
COc1ccc2c(c1)CC/C(=C\C=C\c1ccccc1)C2=O | u | u | 23.1µM | n | n | n
O=C(NCCCCCCCN1CCCCCCC1)C(C1CCCCC1)C1CCCCC1 | x | 13µM | 15µM | -82 | u | n
Cc1cc(C(=O)c2ccc(Cl)cc2)c(NC(=O)CCl)s1 | n | 8.2µM | 7.3µM | -117 | u | u
CCOC(=O)c1nc(Nc2ccc(C(=O)OCC(C)C)cc2)c2ccccc2n1 | x | 6.51µM | 6.51µM | x | x | x
CCC1(C)CC2(CCCN(CCC(O)(c3ccccc3)c3ccccc3)C2)CCO1 (stereo not drawn) | n | u | 14.6µM | u | u | n
CCN(CC(=O)N1CCOCC1)S(=O)(=O)c1ccc2ccccc2c1 | n | n | n | n | n | n
Cc1ccc2[nH]c(=O)c(CN(Cc3ccco3)Cc3nnnn3Cc3ccccc3)cc2c1 | x | u | 15.8µM | x | x | x
C=CCN=C1N[C@@H](c2ccc(Br)cc2)C(C(=O)OC)=C(C)N1Cc1ccccc1 | x | 12.6µM | u | x | x | x
CCCCNC(=O)c1ccc2nc(CC)c(N(CC)CCOC)n2c1 | x | 26µM | 21µM | n | n | n
COCCCNC(=O)C(C)n1c2ccccc2c2cnn(C)c(=O)c21 (stereo not drawn) | x | n | n | x | x | x
Cc1sc2c(c1C)c(=O)n(-c1cccc(C(F)(F)F)c1)c(=O)n2Cc1ccccc1C#N | x | n | n | x | x | x
CC1Sc2ccc(S(=O)(=O)N3CCN(c4ccccc4)CC3)cc2NC1=O (stereo not drawn) | n | u | u | n | n | n
COc1ccc2[nH]c3c(c2c1)CCN1C(=O)N([C@@H](C)C(=O)NCCc2ccc(OC)c(OC)c2)C(=O)[C@]31C | n | 23µM | 15µM | n | n | n
COc1ccc(C(=O)Nc2cccc(-c3cc4ccccc4oc3=O)c2)cc1[N+](=O)[O-] | n | n | u | n | u | 16µM
CCCCN(CC)Cc1ccc(CNC(=S)Nc2ccc(C)cc2Cl)o1 | u | 16µM | 18µM | -62 | n | u
Cc1ccccc1-n1c(SCC(=O)NC2CC2)nc2ccccc2c1=O | x | u | 16.4µM | n | n | n
COc1cccc(C2C(C(=O)c3cccs3)=C(O)C(=O)N2CCN2CCOCC2)c1 (stereo not drawn) | n | n | n | n | n | n
COc1ccc(Nc2ncc(C(=O)O)c3ccccc23)cc1 | n | n | n | n | n | n

Source: PubChem BioAssay (National Center for Advancing Translational Sciences (NCATS))
